Hits are enriched below; roughly 7.7% of the tested compounds scored in any of these assays.
HCMV antiviral – qHTS Assay for inhibitors of the human cytomegalovirus (HCMV); HFF cells, HCMV-luciferase reporter, 72 h; hits give low values; activity change, negative = inhibition, % at 57.5 µM; hit rate 4.5% among 410,000; AID 1259415, 2018; in the data active = activity change below about -60%; inconclusive = no clear call, values can overlap the other calls; inactive = above about -39%
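Screen run at 2 compound doses on HFFs infected with reporter HCMV, MOI 1 PFU/cell. Luciferase activity from cell lysates at 72 h post infection gave inhibition relative to buffer-only and Salinomycin wells.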
Sm TGR inh – qHTS Assay for the Inhibitors of Schistosoma Mansoni Peroxiredoxins. Schistosoma mansoni thioredoxin glutathione reductase (TGR), Q962Y6. purified TGR, DTNB reduction, TNB absorbance 405 nm. Potency, µM (titrated, usually from 114 µM), without a hit: at the top dose activity change, negative = inhibition, hits mostly inhibitors. hit rate 3% among 360,000; also: potency is read from the fitted curve at half-maximal effect; nearly all actives have a fitted effect of over 60% in size
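TGR 20 nM + NADPH 100 uM (dispensed conc.), cpd preinc 15 min RT; start with NADPH (500 uM addition) then DTNB (15 mM addition). Kinetic TNB absorbance, 405 nm filter. Four-parameter Hill fit across titration.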
TbPYK inhibitor – qHTS of Trypanosoma Brucei Inhibitors. pyruvate kinase (Trypanosoma brucei), Q57TT1. TbPYK enzyme, Kinase-Glo Plus ATP luminescence, 45 min. Potency, µM (top dose mostly 76.8 µM), without a hit: top-dose activity, negative = inhibition, hits mostly inhibitors. hit rate 0.12% among 410,000; also: potency is read from the fitted curve at half-maximal effect; nearly all actives have a fitted effect of over 50% in size
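Screened from lowest to highest concentration, compounds were pinned into TbPYK/substrate mixtures, and ADP (130 uM final) was added. Plates sat at room temperature for 45 min prior to Kinase-Glo Plus detection by luminescence.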
FMDV antiviral – High Throughput Screening for Foot and Mouth Disease Virus Antivirals; AID 1159524, 2015; Potency, µM (top dose mostly 57.9 µM), for inactives: at the top dose activity change, negative = inhibition, actives largely listed as inhibitors; hit rate 1.2% among 410,000; FMDV antiviral cell-based qHTS; calls by dose curve; tested in HEK293T cells; also: read-out not given here; potency is read from the fitted curve at half-maximal effect; nearly all actives have a fitted effect of over 45% in size
FBPA Giardia inh – qHTS Assay for Inhibitors of Fructose-1,6-bisphosphate Aldolase from Giardia Lamblia; purified Giardia FBPA; AID 2451, 2010; hit rate 0.71% among 290,000; Potency, µM (titrated, usually from 59.6 µM), for inactives: at the top dose activity, negative = inhibition, actives largely listed as inhibitors; A8B2U2; also: potency is read from the fitted curve at half-maximal effect; nearly all actives have a fitted effect of over 55% in size
Target sequence (A8B2U2 whole entry, looked up): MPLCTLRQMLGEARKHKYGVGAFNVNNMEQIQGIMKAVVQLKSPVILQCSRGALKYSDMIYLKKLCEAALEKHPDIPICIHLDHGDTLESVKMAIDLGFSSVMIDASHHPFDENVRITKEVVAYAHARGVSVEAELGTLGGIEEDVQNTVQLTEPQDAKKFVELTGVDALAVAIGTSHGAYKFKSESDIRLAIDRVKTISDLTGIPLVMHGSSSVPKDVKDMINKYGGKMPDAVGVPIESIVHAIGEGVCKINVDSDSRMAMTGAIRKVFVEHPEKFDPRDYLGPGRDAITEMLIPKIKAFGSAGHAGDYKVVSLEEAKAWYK
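40 nM FBPA preincubated 10 min at RT with compound (up to 57.5 uM final), then substrate plus GAPDH/TPI/NAD/arsenate coupling and diaphorase/resazurin added. Fluorescence read after 20 min at RT, 525/598 nm.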
RE007 growth inh – qHTS Assay for Inhibitors of the HIV-1 protein Vpr; AID 651644, 2012; hit rate 0.21% among 360,000; S. pombe RE007 Vpr strain, BacTiter-Glo ATP luminescence, 24 h; Potency, µM (doses to about 92.2 µM), without a hit: top-dose activity change, negative = less growth, hits mostly inhibitors; active = well fitted falling curve with a large enough effect; inconclusive = small, poorly fitted or top-dose-only effect; inactive = no such curve, though single readings can be large or run the other way; also: potency is read from the fitted curve at half-maximal effect; nearly all actives have a fitted effect of over 50% in size
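Fission yeast RE007 carrying one integrated HIV-1 vpr copy, seeded at OD 0.01 in PMG+AL medium with 23 nL pinned compound. Grown 24 h at 30 degrees; viability read by BacTiter-Glo luminescence after 5 min.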
* marks the source's active call; other numbers are inactive results; ? = inconclusive; / = no result shown; + = active, no number; [ ] = dose if it differs, or a comment. Unless noted, calls follow the shape of the dose curve; as a rule, active = well fitted curve in the direction sought with a large enough effect; inconclusive = small, poorly fitted or top-dose-only effect, or another doubt; inactive = no such curve, though single readings can be large; an effect the other way counts as inactive or inconclusive. % is scaled to controls: 0 for no effect and ±100 for the full control effect.

SMILES	HCMV antiviral	Sm TGR inh	TbPYK inhibitor	FMDV antiviral	FBPA Giardia inh	RE007 growth inh
CCn1c(=O)c(C(=O)CN(C)Cc2ccc(F)cc2)c(N)n(Cc2ccccc2)c1=O	-31	4%	3%	-28%	3%	-15%
C=CCN=C(CC)C1=C(O)CCCC1=O	-67*	-5%	2%	6%	-27%	9%
COc1ccc(CN2CCOc3ccc(CN4CCC(O)(c5cccnc5)CC4)cc3C2)c(C)c1C	/	/	/	-24%	/	/
COc1ccc2sc3cccc(NCCN(C)C)c3c(=O)c2c1	2	/	-4%	17%	/	-13%[18.4 µM]
COc1ccc(CCn2c(O)c(C=Nc3ccc(F)cc3)c(=O)[nH]c2=O)cc1OC	-12	-8%	2%	32µM*	5%	3%
COc1ccc(-c2nnc(SCC(=O)Oc3cccc(C)c3C)o2)cc1	-8	-2%	-2%	-20%	/	/
CS(=O)(=O)c1ccc(C(=O)Nc2ccccc2Cl)cc1	-11	5%	4%	30%	4%	11%
C/C(=N\Nc1ccc([N+](=O)[O-])cc1)c1ccc(N2CCOCC2)cc1	0	0%	-8%	2%	0%	-5%
CN(C)c1ccc2cc3c(c(S(=O)(=O)c4ccccc4)c2c1)CCC3	-10	/	/	/	/	/
COC(=O)[C@H](Cc1ccc(C#Cc2ccccc2)cc1)NC(=O)C[C@H]1CCCN(C(=N)N)C1	/	/	/	-17%	/	/
COC(=O)C(CCSC)NC(=O)c1cc2c(n(-c3ccc(C)cc3)c1=O)CC(C)(C)CC2=O (stereo unspecified)	-11	-1%	1%	1%	/	/
C=C1CC[C@@H]2[C@](C)(CO)[C@H](O)CC[C@@]2(C)[C@@H]1/C=C/C1=CCOC1=O	?	40µM*	1%	?	3%	3%
Cc1cc(C(C)(C)C)cc(CN2CCN(S(=O)(=O)c3cccs3)CC2)c1O	-77*	/	-1%	?	/	14%
Cc1ccc2cc(CN(Cc3nnnn3Cc3ccco3)CC3CCCO3)c(=O)[nH]c2c1C (stereo unspecified)	0	18µM*	-13%	4%	-23%	9%
O=C1c2[nH]nc(-c3ccccc3)c2C(c2ccccc2)N1c1cccc(C(F)(F)F)c1 (stereo unspecified)	-108*	10%	-5%	?	/	/
O=C(OCc1cn([C@H]2C[C@H](c3ccccc3)N(CC3CCCCC3)C[C@@H]2O)nn1)c1ccccc1	3	/	6%	-1%	/	-27%
CC(C)CC(NC(=O)C(COC(C)(C)C)NC(=O)C(Cc1ccc(O)cc1)NC(=O)C(CO)NC(=O)C(Cc1c[nH]c2ccccc12)NC(=O)C(Cc1cnc[nH]1)NC(=O)C1CCC(=O)N1)C(=O)NC(CCCN=C(N)N)C(=O)N1CCCC1C(=O)NNC(N)=O (stereo unspecified)	/	/	2%	/	4%	/
O=C(O)CCc1ccc(-c2cccs2)n1CCc1ccccc1	-33	10µM*	-1%	-22%	3%	-12%
COc1ccc(C(C)=O)cc1Cn1c(=O)cc(C)[nH]c1=O	41	40µM*	0%	-2%	15%	-6%
CCn1nc(C)c(CCN(C)C(=O)Nc2cc(OC)c(OC)c(OC)c2)c1C	17	0%	0%	2%	/	/
Cc1ccc(N2C(=O)/C(=C/c3ccc(CN(CCC#N)S(C)(=O)=O)o3)C(=O)NC2=S)cc1C	/	3.2µM*	/	/	?	/
CN(C)c1ccc(-c2cncnc2Nc2ccccc2)cc1	/	/	/	-11%	-23%	/
COc1cc(-c2nc(S(=O)(=O)c3ccc(C)cc3)c(N(C)C)o2)cc(OC)c1OC	86	18µM*	-1%	9%	-18%	-3%
COc1ccc(NC(=O)CN(C)C(=O)/C=C/c2ccc(S(=O)(=O)N3CCCCCC3)cc2)cc1	-77*	-23%	-3%	-25%	/	13%
O=S(=O)(NCCc1cn2ccsc2n1)c1ccc(Cl)cc1	-28	35µM*	-3%	16%	/	/
SMILES	HCMV antiviral	Sm TGR inh	TbPYK inhibitor	FMDV antiviral	FBPA Giardia inh	RE007 growth inh
Cc1cccc(N2CCN(C(=O)c3ccc(CNc4c(N5CCC(C)CC5)c(=O)c4=O)cc3)CC2C)c1 (stereo unspecified)	-60*	-13%	-1%	?	11%	8%
O=C(C1=C(O)C(=O)N(CCN2CCOCC2)C1c1ccccn1)c1cccs1 (stereo unspecified)	46	20µM*	-10%	4%	?	-24%
CCOC(=O)/C=C/[C@H](CCc1ccccc1)NC(=O)C(F)(F)F	-19	/	/	/	/	/
Cc1cc2c(cc1S(=O)(=O)Nc1cccc(Cl)c1C)n(C)c(=O)c(=O)n2C	2	4%	-2%	36%	/	/
COC(=O)c1ccc(NC(=O)CC2C(=O)N(c3ccc(Cl)cc3)C(=O)N2Cc2cccs2)cc1 (stereo unspecified)	-14	3%	-3%	-10%	/	/
Cc1c(C(=O)Nc2cccc(C(F)(F)F)c2)oc2ccc(S(=O)(=O)N3CCC4(CC3)OCCO4)cc12	-11	0%	-7%	16µM*	/	/
COc1ccc(NS(=O)(=O)c2cc(Br)cc3c2N(C(=O)C2CC2)CC3)cc1OC	?	-4%	4%	8%	/	/
O=C(CCCN1C(=O)/C(=C/c2cccs2)SC1=S)Nc1cccc(O)c1	-100*	13%	-2%	0%	-2%	5%
O=C(NCCCN1CCN(c2ccccc2F)CC1)C1CCN(S(=O)(=O)c2cccs2)CC1	-68*	4%	0%	?	1%	-5%
CC(C)c1nc2ccc(C(=O)NCc3ccc(F)cc3)cc2o1	35	1%	0%	-9%	/	/
COc1ccc(S[C@]2(c3nc(C)no3)CC(=O)N(S(=O)(=O)c3ccc(F)cc3)[C@@H]2c2ccc(OC)cc2)cc1	-18	/	/	/	/	/
COc1cc([N+](=O)[O-])cc(/C=N/NC(=O)c2ccc(NC(=O)c3ccc(C)cc3)cc2)c1O	-102*	/	0%	?	10%	-13%
Cc1ccc(/C=N/NC(=O)CSc2nc3ccccc3c(=O)n2-c2ccccc2C)s1	-69*	3%	-2%	-8%	-1%	-11%
CCOc1ccc(NC(=O)Nc2cc3c(cc2N2CCCCC2)n(C)c(=O)n3C)cc1	11	-14%	0%	?	/	/
O=C(C1CCCN(Cc2ccccc2F)C1)N1CCc2ccccc2C1 (stereo unspecified)	-15	-15%	1%	-16%	5%	4%
Cc1ccc(C(c2sc3nc(-c4ccco4)nn3c2O)N2CCCC2)cc1 (stereo unspecified)	1	-2%	-1%	49%	/	/
O=C(OCCN1C(=O)c2cccc3c(N4CCOCC4)ccc(c23)C1=O)c1ccc(Cl)cc1Cl	-29	-1%	2%	16µM*	4%	2%
CCN(C(=O)COC(=O)CNC(=O)C12CC3CC(CC(C3)C1)C2)C1CCS(=O)(=O)C1 (stereo unspecified)	-102*	3%	7%	0%	-2%	16%
S=c1nc[nH]c2c1ncn2-c1ccccc1	-4	/	0%	7%	/	21%
CCN(C(=O)COC(=O)CCOc1ccc(C(C)(C)C)cc1)c1c(N)n(Cc2ccccc2)c(=O)[nH]c1=O	-66*	/	0%	?	/	8%
CCOc1ccc(NC(=O)C(=O)NCC(c2cccnc2)N2CCc3ccccc32)cc1 (stereo unspecified)	-66*	1%	-9%	11µM*	/	/
CC[C@@H]1CN2CCc3cc(OC)c(OC)cc3[C@@H]2C[C@@H]1C[C@H]1NCCc2cc(OC)c(OC)cc21	/	/	/	/	-1%	/
Cc1ccc(Cl)cc1N(C)C(=O)c1sc2nc3n(c(=O)c2c1C)CCCC3	-30	-25%	-1%	-22%	/	/

Assay outcomes: PubChem BioAssay, National Center for Advancing Translational Sciences (NCATS)
